CYP2C9 act = activators of human CYP2C9 | P11712 | recombinant CYP2C9, luciferin-H conversion, luminescence; stronger effect = higher value; factor 1 = untreated enzyme, 0 = blocked | activation factor at 5 µM | 96,000 tested, 1.4% active;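 active = activation factor of 2 or more for CYP2C9 at a 5 µM dose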
CYP2C19 activ = increases human CYP2C19 enzyme activity; P33261; recombinant CYP2C19, luciferin-H EGE luminescence; stronger effect = higher value; 0 = fully inhibited enzyme, 1 = untreated enzyme; activation factor at 5 µM; 96,000 tested, under 10 active;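 active = activation factor of at least 2 at 5 µM in the primary screen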
Mac1 fbg enh = enhancers of human CD11b/CD18 binding to fibrinogen. K562 CD11b/CD18 adhesion to fibrinogen, ATPlite luminescence. activation, % at 10 µM. 93,000 tested, 0.07% active;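 active = 10 µM primary screen giving 50% or more activity, confirmed by 40% or more on retest at that dose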
Target sequence (P05107 whole entry, looked up, other chains not shown): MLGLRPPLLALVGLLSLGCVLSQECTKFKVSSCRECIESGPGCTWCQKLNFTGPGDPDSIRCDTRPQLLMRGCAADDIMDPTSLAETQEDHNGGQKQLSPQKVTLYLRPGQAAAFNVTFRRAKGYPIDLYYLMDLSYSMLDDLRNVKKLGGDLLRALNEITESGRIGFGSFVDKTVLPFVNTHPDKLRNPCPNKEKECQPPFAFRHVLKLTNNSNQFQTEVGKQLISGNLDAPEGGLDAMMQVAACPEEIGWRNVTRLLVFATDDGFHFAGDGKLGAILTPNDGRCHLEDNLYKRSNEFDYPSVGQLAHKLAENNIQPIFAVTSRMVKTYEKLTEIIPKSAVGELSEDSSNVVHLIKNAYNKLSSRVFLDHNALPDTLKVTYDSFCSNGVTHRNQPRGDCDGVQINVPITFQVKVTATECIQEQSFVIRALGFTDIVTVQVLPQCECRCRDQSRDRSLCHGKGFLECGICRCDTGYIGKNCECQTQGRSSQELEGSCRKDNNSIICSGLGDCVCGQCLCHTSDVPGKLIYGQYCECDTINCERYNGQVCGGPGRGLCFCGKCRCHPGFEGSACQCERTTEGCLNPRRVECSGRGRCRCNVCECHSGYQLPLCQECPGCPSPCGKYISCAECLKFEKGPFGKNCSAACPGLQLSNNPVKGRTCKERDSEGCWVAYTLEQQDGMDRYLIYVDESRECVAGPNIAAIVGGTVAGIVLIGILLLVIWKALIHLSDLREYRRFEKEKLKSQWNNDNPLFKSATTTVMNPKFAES
CYP2C9 inh = human CYP2C9 inhibition. P11712. CYP2C9 Supersomes, luciferin-H conversion, luminescence. inhibition, % at 5 µM. 96,000 tested, 20% active;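 active = blocking of liver enzyme CYP2C9 beyond about 50% at 5 µM, limit read from the data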
CYP2C19 inh = blocks human cytochrome P450 2C19; CYP2C19 Supersomes, luciferin-H EGE luminescence, 30 min; inhibition, % at 5 µM; 96,000 tested, 21% active;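 active = CYP2C19 inhibition above a set limit at 5 µM in the primary screen, cut at about 50% in these data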
Mac1 fbg inh = blocks human CD11b/CD18 adhesion to fibrinogen; K562 CD11b/CD18 adhesion to fibrinogen, ATPlite luminescence; Mn2+ added to activate the integrin; inhibition, % at 10 µM; 93,000 tested, 0.54% active; AID 1497;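 active = primary inhibition of 50% or more at 10 µM, then 40% or more on retest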
Each line names hits and unclear results; the compound was inactive in the other large screens. Most compounds without a hit are left out; they make up all but 28% or so of the library.

CC1(C)Cc2nc(N)c(C(=O)NCCO)cc2CO1	none
O=C(CSc1nc2c(sc3ccccc32)c(=O)n1CCc1ccccc1)NCc1ccco1	CYP2C9 inh 52.1
CCCCOc1ccc(/C=N/NC(=O)c2csc(C)c2C)cc1	CYP2C9 inh 60, CYP2C19 inh 65
CCOC(=O)C1=NN(C(=O)c2ccc(C)cc2)C(O)(c2ccc(Cl)cc2)C1 (stereo not drawn)	CYP2C19 inh 56
CCN=C1SC(C(N)=O)CC(=O)N1CC (stereo not drawn)	none
Cc1nc2c(-c3ccc(F)cc3)c(C)nn2c(C)c1CCC(=O)N1CCN(c2ccc(F)cc2)CC1	CYP2C9 inh 67, CYP2C19 inh 62
CN(C)C(=O)CSc1nc(SCC(=O)N(C)C)n(-c2ccccc2)n1	none
CCN(CC)CCCN1C(=O)C(O)=C(C(=O)c2sc(C)nc2C)C1c1ccco1 (stereo not drawn)	none
COC(=O)c1c(C)oc2ccc(NS(=O)(=O)c3cc(OC)ccc3OC)cc12	none
C=CCn1c(SCc2ccc([N+](=O)[O-])cc2)nnc1C(C)NC(=O)c1ccccc1 (stereo not drawn)	none
Cc1cc(O)c(C(C)C)cc1NC(=O)c1ccc(Cl)cc1	none
CCN(CC)c1ncnc2sc(C(=O)N3CCN(c4ccc(OC)cc4)CC3)c(C)c12	none
CCCCNC(=O)c1cc2c(-c3ccc(Cl)cc3)nn(C)c2s1	CYP2C9 inh 59.0
CC(=O)N/C(=C\c1ccccc1)C(=O)NCC(=O)O	none (no result: CYP2C9 act, CYP2C19 activ, CYP2C9 inh, CYP2C19 inh)
Cc1cccc(NC(=O)C2(c3ccc([N+](=O)[O-])cc3)CCCC2)c1	CYP2C19 inh 78.5 (no result: Mac1 fbg enh, Mac1 fbg inh)
Cc1c(Cl)c([N+](=O)[O-])nn1CCCC(=O)Nc1sc2c(c1C#N)CCC2	none
O=C(O)c1cc(S(=O)(=O)Nc2ccc3c(c2)OCCO3)c(Cl)cc1Cl	CYP2C9 inh 51
CCc1cccc(OCCCCN(CC)CC)c1	none
CCOC(=O)C1CCCN(c2ncnc3c2[nH]c2cccc(OC)c23)C1 (stereo not drawn)	CYP2C19 inh 63
O=C(CN1C(=O)COc2ccc(Cl)cc21)N1CCc2ccccc21	none
N#C/C(=C\c1c(N2CCC(C(N)=O)CC2)nc2ccccn2c1=O)S(=O)(=O)c1ccccc1	CYP2C9 inh 78.8
O=C(CSc1nc(-c2ccccc2)c(-c2ccccc2)o1)Nc1nncs1	none
COc1ccc(S(=O)(=O)Nc2c(C)ccc3nsnc23)cc1OC	CYP2C19 inh 69
Cc1nn(C)c(C(=O)Nc2ccc(Cn3cccn3)cc2)c1[N+](=O)[O-]	none
COCCNC(=O)c1cc2cc(Br)cc(OC)c2oc1=O	none
Cc1cccc(C)c1NC(=O)COc1cccc(/C=N/NC(=O)C(=O)NCc2ccccc2)c1	none (no result: Mac1 fbg enh, Mac1 fbg inh)
CC(=O)N1c2c(cc(Br)cc2S(=O)(=O)NCc2ccc3c(c2)OCO3)CC1C (stereo not drawn)	CYP2C19 inh 86.1
CCNC(=O)c1ccc2c(c1)S(=O)(=O)c1ccccc1C2=O	none
FCCCOc1ccc(-c2nccc(-c3ccc(F)cc3)n2)cc1	CYP2C9 inh 80.9, CYP2C19 inh 53.5
CCc1cc(/C(Cc2cscn2)=N\O)c(O)cc1O	none
O=C(Cn1cccc1C(=O)c1ccccc1)NCc1cccs1	CYP2C19 inh 73.2 (no result: Mac1 fbg enh, Mac1 fbg inh)
C=CCNC(=O)c1onc(CSc2ccccc2)c1C(=O)O	none (no result: Mac1 fbg enh, Mac1 fbg inh)
CCSc1nnc(-c2ccncc2)n1Cc1ccccc1	none
O=C(c1ccc(-c2ccccc2)cc1)N1CCN(Cc2ccccn2)CC1	none
CCN=C(Nc1ccc(Cl)cc1)c1cccnc1	none (no result: Mac1 fbg enh, Mac1 fbg inh)
Cc1occc(=O)c1OC(=O)Nc1ccccc1	none
Cc1cc([N+](=O)[O-])ccc1NCc1ccccc1	CYP2C9 inh 51.9, CYP2C19 inh 87.2 (no result: Mac1 fbg enh, Mac1 fbg inh)
CCC(Oc1ccccc1)C(=O)Nc1nc2ccccc2[nH]1 (stereo not drawn)	CYP2C9 inh 52
Cc1ccc(OCC(=O)N2CCC(N3CCCCCC3)CC2)cc1	none
CCCCCC(=O)Nc1ccccc1N1CCN(c2ccccc2)CC1	none
CC1(C)CC(=O)C2=C(C1)NC(SCC(=O)Nc1ccccc1)=C(C#N)C2c1ccco1 (stereo not drawn)	CYP2C9 inh 95, CYP2C19 inh 96
CCc1ccc(CNc2ccc(N3CCN(C(C)=O)CC3)cc2)cc1	CYP2C19 inh 56
COc1ccc2c(CC(=O)NC3CCCc4ccccc43)coc2c1 (stereo not drawn)	none (no result: CYP2C9 act, CYP2C19 activ, CYP2C9 inh, CYP2C19 inh)
Cn1c(SCC(=O)NCc2ccco2)nnc1-c1c[nH]c2ccccc12	CYP2C19 inh 52
Cc1ccc(S(=O)(=O)N[C@H](C(=O)OCC(=O)N2N=C(c3ccc(Cl)cc3)CC2c2ccco2)C(C)C)cc1 (stereo partly drawn)	none (no result: CYP2C9 act, CYP2C19 activ, CYP2C9 inh, CYP2C19 inh)
CCN(CC)Cc1cc(CC(C(N)=O)C(N)=O)ccc1OC	none
Cc1cc(C)c(C#N)c(SCS(=O)Cc2ccc(Cl)cc2)n1 (stereo not drawn)	CYP2C9 inh 59, CYP2C19 inh 95
Cc1nn(C)cc1CNC(=O)Nc1ccc(Cl)c(Cl)c1	none
CCc1nc(OCC(=O)c2ccccc2)c(C#N)c2c1COC(C)(C)C2	none
CCOc1cc(/C=C(/C#N)C(=O)Nc2ccc(O)cc2)cc(Br)c1O	CYP2C9 inh 94, CYP2C19 inh 61
CCC(c1nnc(SCc2nc3ccccc3s2)n1Cc1ccccc1)N(C)C (stereo not drawn)	CYP2C9 inh 74.4, CYP2C19 inh 80.6
CCCCN(C(=O)CNC(=O)c1ccco1)C(C(=O)NC1CCCCC1)c1ccc(OC)cc1OC (stereo not drawn)	none
CO/N=C(\Cn1ncc(N2CCCC2)c(Cl)c1=O)c1ccc(Cl)cc1	none
COc1ccc(CC(=O)NCc2ccccn2)cc1OC	none (no result: Mac1 fbg enh, Mac1 fbg inh)
CC(=O)N1CCCc2cc(S(=O)(=O)Nc3ccc4c(c3)OCO4)ccc21	CYP2C9 inh 87, CYP2C19 inh 99
Cc1cc(SCC(=O)c2ccccc2)nc(C)n1	CYP2C19 inh 67
Cc1ccccc1CN(c1ccc(C(=O)N2CCCC2)cc1)S(C)(=O)=O	none
CCCC(=O)Nc1nc2ccc(OC)cc2s1	none
CCCc1cc(C(=O)N2CCN(c3ccccc3C)CC2)cs1	CYP2C9 inh 66, CYP2C19 inh 69
CCOC(=O)C1CCCN(C(=O)c2ccc(CNc3c(N4CCC(C)CC4)c(=O)c3=O)cc2)C1 (stereo not drawn)	CYP2C9 inh 55
CCC(C)NC(=O)CSc1nc2c(sc3ccccc32)c(=O)n1CCCN1CCOCC1 (stereo not drawn)	none
Cc1ccc(NC(=O)c2cn(CCC#N)nc2-c2cccs2)c([N+](=O)[O-])c1	none (no result: CYP2C9 act, CYP2C19 activ, CYP2C9 inh, CYP2C19 inh)
COc1ccc(NS(=O)(=O)c2cccc(C(=O)OCC(=O)Nc3cc(C)on3)c2)cc1	CYP2C9 inh 71
CCCC1(C(=O)OCC)NC(c2ccc(N(C)C)cc2)C2C(=O)N(c3ccc(OCC)cc3)C(=O)C21 (stereo not drawn)	CYP2C19 inh 73.5
O=C(NC1CC1)c1sccc1-n1cccc1	none

Compound activity (PubChem BioAssay)
